# Source: ChEMBL document CHEMBL1961873, “Compounds: GSK PKIS; Assays: Nanosyn kinase panel” (2012)
# Legend:
# [1] = target: T1, Tyrosine-protein kinase ITK/TSK (Homo sapiens) (UniProt Q08881); conditions: at 1 µM;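 note: values are mean percent inhibition of ITK from the GSK PKIS screen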
# T1 sequence (whole entry): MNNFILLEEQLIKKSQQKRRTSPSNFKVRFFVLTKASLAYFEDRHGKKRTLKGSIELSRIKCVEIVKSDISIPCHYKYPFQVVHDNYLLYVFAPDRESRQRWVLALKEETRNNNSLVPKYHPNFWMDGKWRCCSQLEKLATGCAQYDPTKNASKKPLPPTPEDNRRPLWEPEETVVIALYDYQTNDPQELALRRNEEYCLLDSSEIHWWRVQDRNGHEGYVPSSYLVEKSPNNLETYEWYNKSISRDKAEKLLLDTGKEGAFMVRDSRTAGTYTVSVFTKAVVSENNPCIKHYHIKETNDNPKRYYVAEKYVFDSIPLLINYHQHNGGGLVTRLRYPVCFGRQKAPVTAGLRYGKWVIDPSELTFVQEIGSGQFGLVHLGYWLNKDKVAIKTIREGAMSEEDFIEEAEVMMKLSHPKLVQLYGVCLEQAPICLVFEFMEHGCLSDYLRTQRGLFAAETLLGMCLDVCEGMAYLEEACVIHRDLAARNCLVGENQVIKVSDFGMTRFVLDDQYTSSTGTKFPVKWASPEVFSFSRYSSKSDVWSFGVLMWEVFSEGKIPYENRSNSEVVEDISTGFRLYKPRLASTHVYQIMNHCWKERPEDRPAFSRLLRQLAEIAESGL
# [2] = target: Tyrosine-protein kinase JAK1 (Homo sapiens) (UniProt P23458); conditions: at 0.1 µM
# [3] = target: Tyrosine-protein kinase JAK1 (Homo sapiens) (UniProt P23458); conditions: at 1 µM
# [4] = target: Tyrosine-protein kinase JAK2 (Homo sapiens) (UniProt O60674); conditions: at 0.1 µM
# [5] = target: Tyrosine-protein kinase JAK2 (Homo sapiens) (UniProt O60674); conditions: at 1 µM
# [6] = target: T2, Tyrosine-protein kinase JAK3 (Homo sapiens) (UniProt P52333); conditions: at 0.1 µM
# T2 sequence (whole entry): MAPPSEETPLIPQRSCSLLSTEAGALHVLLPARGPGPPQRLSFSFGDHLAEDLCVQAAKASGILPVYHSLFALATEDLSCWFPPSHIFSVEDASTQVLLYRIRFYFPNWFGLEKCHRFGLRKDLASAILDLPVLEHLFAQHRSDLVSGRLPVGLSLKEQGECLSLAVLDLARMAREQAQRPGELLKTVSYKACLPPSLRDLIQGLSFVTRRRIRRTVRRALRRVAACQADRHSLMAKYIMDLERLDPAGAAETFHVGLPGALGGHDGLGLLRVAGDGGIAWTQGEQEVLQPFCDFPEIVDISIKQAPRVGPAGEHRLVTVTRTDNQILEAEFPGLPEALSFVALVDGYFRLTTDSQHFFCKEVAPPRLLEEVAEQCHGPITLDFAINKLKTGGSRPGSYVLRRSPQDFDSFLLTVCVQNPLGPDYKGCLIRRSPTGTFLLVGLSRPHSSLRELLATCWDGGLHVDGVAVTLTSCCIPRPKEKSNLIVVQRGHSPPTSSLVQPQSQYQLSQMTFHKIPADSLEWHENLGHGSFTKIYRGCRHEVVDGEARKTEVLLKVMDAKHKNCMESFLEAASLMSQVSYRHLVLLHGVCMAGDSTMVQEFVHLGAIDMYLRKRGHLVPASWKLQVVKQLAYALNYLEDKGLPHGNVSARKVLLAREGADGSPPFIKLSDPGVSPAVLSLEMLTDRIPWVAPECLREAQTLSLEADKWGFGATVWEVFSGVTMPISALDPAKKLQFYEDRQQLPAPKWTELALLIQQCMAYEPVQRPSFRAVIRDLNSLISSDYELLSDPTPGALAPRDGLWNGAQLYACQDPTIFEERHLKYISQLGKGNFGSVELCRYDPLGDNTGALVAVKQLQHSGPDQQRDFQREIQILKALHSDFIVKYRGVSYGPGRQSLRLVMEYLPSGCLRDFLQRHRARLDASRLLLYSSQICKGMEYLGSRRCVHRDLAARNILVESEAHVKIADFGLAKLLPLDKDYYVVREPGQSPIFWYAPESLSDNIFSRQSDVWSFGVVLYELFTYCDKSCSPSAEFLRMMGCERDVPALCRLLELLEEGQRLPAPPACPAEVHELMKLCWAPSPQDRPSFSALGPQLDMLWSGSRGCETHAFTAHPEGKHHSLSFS
# [7] = target: T2, Tyrosine-protein kinase JAK3 (Homo sapiens); conditions: at 1 µM
# [8] = target: Vascular endothelial growth factor receptor 2 (Homo sapiens) (UniProt P35968); conditions: at 0.1 µM
# [9] = target: Vascular endothelial growth factor receptor 2 (Homo sapiens) (UniProt P35968); conditions: at 1 µM
# [10] = target: Mast/stem cell growth factor receptor Kit (Homo sapiens) (UniProt P10721); conditions: at 0.1 µM
# [11] = target: Mast/stem cell growth factor receptor Kit (Homo sapiens) (UniProt P10721); conditions: at 1 µM
# [12] = system: Mast/stem cell growth factor receptor Kit (Homo sapiens), P10721 [D816V]; conditions: at 0.1 µM
# [13] = system: Mast/stem cell growth factor receptor Kit (Homo sapiens), P10721 [D816V]; conditions: at 1 µM
# [14] = system: Mast/stem cell growth factor receptor Kit (Homo sapiens), P10721 [T670I]; conditions: at 0.1 µM
# [15] = system: Mast/stem cell growth factor receptor Kit (Homo sapiens), P10721 [T670I]; conditions: at 1 µM
# [16] = system: Mast/stem cell growth factor receptor Kit (Homo sapiens), P10721 [V560G]; conditions: at 0.1 µM
# [17] = system: Mast/stem cell growth factor receptor Kit (Homo sapiens), P10721 [V560G]; conditions: at 1 µM
# [18] = target: Tyrosine-protein kinase Lck (Homo sapiens) (UniProt P06239); conditions: at 0.1 µM
# [19] = target: Tyrosine-protein kinase Lck (Homo sapiens) (UniProt P06239); conditions: at 1 µM
# [20] = target: Leukocyte tyrosine kinase receptor (Homo sapiens) (UniProt P29376); conditions: at 0.1 µM
# Chain of Leukocyte tyrosine kinase receptor (Homo sapiens) (P29376 whole entry): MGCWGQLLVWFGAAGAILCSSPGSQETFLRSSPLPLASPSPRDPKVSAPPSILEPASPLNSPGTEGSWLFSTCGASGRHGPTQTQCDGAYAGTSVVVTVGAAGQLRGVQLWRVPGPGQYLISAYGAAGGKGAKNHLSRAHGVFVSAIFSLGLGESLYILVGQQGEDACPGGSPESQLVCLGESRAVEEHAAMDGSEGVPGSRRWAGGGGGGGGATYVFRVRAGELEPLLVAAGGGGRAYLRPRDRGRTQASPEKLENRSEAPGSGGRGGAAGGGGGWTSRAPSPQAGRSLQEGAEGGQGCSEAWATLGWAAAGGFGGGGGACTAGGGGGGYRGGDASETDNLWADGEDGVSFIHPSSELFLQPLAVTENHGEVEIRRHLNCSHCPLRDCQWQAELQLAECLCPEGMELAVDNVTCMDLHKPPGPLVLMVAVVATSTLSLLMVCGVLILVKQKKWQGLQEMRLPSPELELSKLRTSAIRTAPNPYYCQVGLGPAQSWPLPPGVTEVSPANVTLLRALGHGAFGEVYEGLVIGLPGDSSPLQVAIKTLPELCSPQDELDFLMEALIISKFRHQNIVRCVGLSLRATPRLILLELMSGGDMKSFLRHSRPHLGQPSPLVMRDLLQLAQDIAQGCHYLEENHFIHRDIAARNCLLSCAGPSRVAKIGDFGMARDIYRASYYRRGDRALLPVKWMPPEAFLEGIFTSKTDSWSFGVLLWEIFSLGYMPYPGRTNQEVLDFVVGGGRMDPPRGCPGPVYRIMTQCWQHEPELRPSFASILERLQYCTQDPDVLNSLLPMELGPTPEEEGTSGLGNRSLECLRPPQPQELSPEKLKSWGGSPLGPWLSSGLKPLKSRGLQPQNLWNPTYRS
# Chain of Mast/stem cell growth factor receptor Kit (Homo sapiens), P10721 [T670I] (P10721 whole entry T670I): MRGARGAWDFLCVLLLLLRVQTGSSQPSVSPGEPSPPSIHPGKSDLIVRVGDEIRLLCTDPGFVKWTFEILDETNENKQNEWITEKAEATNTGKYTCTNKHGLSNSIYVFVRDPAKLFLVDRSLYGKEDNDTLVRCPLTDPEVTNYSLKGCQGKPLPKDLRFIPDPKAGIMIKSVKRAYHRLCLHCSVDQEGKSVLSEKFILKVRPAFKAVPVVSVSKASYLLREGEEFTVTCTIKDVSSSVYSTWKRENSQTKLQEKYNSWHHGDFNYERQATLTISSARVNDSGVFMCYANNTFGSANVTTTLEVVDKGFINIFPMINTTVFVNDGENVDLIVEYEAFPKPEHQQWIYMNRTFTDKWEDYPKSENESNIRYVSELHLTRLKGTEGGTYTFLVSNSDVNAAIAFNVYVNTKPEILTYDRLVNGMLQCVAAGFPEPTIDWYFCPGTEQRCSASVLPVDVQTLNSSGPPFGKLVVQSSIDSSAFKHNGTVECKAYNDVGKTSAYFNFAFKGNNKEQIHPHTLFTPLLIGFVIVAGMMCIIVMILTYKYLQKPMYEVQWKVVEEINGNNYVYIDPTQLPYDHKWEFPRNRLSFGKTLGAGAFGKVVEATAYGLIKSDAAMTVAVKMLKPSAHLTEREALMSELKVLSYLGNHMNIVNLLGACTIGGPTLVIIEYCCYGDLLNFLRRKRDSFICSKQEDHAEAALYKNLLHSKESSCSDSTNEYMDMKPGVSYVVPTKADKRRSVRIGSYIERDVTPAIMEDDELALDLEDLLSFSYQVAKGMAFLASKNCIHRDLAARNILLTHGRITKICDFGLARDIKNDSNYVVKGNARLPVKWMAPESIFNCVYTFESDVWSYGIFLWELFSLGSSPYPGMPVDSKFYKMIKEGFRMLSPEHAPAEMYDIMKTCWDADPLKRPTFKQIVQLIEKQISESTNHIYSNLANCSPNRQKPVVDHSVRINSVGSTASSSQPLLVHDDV
# Chain of Tyrosine-protein kinase Lck (Homo sapiens) (P06239 2-509 limits assumed): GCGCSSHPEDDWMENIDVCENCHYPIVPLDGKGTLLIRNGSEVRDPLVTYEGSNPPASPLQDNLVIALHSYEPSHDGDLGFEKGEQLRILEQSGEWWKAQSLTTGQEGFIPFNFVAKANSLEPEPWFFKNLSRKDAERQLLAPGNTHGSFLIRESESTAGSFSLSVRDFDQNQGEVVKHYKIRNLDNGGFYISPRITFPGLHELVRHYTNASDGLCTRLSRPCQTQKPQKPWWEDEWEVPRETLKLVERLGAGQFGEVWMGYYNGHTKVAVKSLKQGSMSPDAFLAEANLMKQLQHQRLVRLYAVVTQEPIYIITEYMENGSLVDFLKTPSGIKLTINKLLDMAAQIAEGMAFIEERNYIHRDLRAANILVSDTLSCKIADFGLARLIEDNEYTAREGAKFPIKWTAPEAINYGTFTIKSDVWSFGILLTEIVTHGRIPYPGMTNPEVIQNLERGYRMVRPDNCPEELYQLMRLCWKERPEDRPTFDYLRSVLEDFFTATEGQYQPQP
# Chain of Vascular endothelial growth factor receptor 2 (Homo sapiens) (P35968 whole entry): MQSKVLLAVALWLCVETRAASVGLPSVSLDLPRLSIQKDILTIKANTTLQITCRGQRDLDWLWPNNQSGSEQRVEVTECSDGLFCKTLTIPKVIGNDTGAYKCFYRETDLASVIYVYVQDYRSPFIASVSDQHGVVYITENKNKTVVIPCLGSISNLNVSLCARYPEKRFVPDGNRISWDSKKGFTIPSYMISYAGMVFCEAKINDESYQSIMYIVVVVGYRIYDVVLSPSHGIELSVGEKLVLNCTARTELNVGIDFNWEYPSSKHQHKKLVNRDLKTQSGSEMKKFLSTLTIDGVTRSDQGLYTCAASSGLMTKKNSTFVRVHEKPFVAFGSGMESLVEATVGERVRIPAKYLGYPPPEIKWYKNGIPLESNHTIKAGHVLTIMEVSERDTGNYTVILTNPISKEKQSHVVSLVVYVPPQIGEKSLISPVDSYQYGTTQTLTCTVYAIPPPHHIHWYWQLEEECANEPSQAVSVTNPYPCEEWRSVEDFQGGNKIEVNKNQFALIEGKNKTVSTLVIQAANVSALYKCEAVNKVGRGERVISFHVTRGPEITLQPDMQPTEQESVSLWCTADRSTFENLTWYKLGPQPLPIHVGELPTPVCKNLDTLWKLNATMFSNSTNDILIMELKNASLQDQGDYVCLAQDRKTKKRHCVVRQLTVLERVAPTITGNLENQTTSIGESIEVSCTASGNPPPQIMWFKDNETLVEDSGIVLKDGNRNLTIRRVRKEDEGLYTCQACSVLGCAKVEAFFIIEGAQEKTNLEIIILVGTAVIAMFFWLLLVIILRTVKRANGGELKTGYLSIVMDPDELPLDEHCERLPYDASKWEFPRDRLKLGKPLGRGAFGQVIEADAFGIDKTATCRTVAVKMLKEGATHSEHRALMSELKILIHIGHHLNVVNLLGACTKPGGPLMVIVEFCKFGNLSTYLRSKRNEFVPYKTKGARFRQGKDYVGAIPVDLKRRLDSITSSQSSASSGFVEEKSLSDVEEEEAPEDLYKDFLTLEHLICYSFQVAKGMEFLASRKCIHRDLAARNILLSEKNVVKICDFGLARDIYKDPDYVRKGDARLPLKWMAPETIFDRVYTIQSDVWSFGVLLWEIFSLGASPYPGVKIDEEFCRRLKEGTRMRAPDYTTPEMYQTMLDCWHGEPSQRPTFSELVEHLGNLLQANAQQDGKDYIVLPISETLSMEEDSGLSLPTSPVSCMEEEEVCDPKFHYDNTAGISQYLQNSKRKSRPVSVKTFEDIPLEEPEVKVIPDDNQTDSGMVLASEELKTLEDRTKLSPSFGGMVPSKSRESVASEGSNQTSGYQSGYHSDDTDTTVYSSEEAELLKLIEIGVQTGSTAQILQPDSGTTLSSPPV
# Chain of Mast/stem cell growth factor receptor Kit (Homo sapiens), P10721 [D816V] (P10721 whole entry D816V): as the sequence (P10721 whole entry T670I) above, with I670T, D816V counted along it
# Chain of Mast/stem cell growth factor receptor Kit (Homo sapiens), P10721 [V560G] (P10721 whole entry V560G): as the sequence (P10721 whole entry T670I) above, with V560G, I670T counted along it
# Chain of Tyrosine-protein kinase JAK2 (Homo sapiens) (O60674 whole entry): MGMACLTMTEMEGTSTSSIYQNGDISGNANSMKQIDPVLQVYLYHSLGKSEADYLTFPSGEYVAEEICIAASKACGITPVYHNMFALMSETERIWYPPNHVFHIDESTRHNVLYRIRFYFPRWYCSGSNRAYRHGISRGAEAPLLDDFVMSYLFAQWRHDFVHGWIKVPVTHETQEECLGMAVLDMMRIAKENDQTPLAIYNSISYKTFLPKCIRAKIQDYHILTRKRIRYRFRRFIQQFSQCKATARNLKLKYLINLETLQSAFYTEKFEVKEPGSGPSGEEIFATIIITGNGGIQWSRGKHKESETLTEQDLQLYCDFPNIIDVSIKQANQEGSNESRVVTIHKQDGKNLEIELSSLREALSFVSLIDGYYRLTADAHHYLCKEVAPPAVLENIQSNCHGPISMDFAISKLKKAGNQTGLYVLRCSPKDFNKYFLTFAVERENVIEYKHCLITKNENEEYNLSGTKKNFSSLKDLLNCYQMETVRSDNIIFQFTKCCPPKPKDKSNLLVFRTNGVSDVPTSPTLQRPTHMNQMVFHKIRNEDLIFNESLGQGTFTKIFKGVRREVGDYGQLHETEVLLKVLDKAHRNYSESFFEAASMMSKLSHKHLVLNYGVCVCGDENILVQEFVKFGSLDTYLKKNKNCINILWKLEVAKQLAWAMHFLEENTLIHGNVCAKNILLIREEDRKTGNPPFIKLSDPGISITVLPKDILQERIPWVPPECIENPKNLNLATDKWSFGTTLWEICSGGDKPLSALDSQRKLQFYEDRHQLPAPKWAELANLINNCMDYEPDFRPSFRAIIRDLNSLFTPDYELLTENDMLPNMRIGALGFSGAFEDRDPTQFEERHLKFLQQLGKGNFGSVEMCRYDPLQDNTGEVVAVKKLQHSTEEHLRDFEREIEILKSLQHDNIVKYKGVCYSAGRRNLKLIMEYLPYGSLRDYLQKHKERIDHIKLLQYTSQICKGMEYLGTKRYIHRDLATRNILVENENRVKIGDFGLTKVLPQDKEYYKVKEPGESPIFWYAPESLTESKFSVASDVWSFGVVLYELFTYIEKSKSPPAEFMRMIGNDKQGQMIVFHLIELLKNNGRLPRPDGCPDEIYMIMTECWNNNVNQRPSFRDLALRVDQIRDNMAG
# Chain of Mast/stem cell growth factor receptor Kit (Homo sapiens) (P10721 whole entry): as the sequence (P10721 whole entry T670I) above, with I670T counted along it
Structure (SMILES),inhibition [1] [%],inhibition [2] [%],inhibition [3] [%],inhibition [4] [%],inhibition [5] [%],inhibition [6] [%],inhibition [7] [%],inhibition [8] [%],inhibition [9] [%],inhibition [10] [%],inhibition [11] [%],inhibition [12] [%],inhibition [13] [%],inhibition [14] [%],inhibition [15] [%],inhibition [16] [%],inhibition [17] [%],inhibition [18] [%],inhibition [19] [%],inhibition [20] [%]
CCn1c(-c2nonc2N)nc2c(C#CC(C)(C)O)ncc(OCC3CCNCC3)c21,-1.96,4.7,12.5,0.61,1.31,-4.99,-3.39,34.8,71.2,4.46,8.48,3.82,5.6,1.76,4.21,3.17,3.26,-3.71,-1.12,2.4
CCn1c(-c2nonc2N)nc2c(C#CC(C)(C)O)nc(O[C@@H](CN)c3ccccc3)cc21,0.91,-1.37,4.4,-0.3,0.78,0.59,3.54,86.8,75.4,-1.5,2.69,0.72,34.2,-0.51,10.4,3.42,3.54,0.41,4.58,35.4
COc1cccc(-n2ncc3c(N/N=C/c4ccncc4)ncnc32)c1,5.47,5.43,15.3,2.01,13.5,-0.96,10.6,28.8,69.2,13.5,57.2,2.45,12.7,9.47,46.9,0.93,10.7,41.1,84,4.93
COc1cc(C=NNc2ncnc3c2cnn3Cc2ccccc2)ccc1O,0.65,-5.07,3.34,-1.56,-0.04,0.38,3.71,-1.08,12.2,-5.78,-1.55,-5.85,0.6,-3.69,-2.85,1.99,3.94,13.2,14.2,-2.98
CCn1c(-c2nonc2N)nc2c(C#CCN)ncc(OCCCN)c21,-1.36,4.06,13.7,-1.01,-1.7,5.62,4.64,-3.31,5.24,-1.96,3.33,-3.56,3.48,-1.86,2.2,1.17,2.93,1.94,0.46,-1.04
NC(=O)c1sc(-n2cnc3cc(C(F)(F)F)ccc32)cc1OCc1ccccc1Br,1.42,5.27,5.31,0.93,-0.32,-1.17,0.71,1.59,4.43,-1.21,1.77,-1.89,-0.03,0.92,0.92,0.44,-1.3,1.84,4.62,1.94
COc1cccc(COc2cc(-n3cnc4ccccc43)sc2C(N)=O)c1,0.54,-1.14,0.01,-1.09,-2.1,-1.45,-1.13,-3.84,3.07,0.16,-3.97,-0.07,-0.97,-0.12,-0.76,-2.2,-2.16,0.12,-0.7,0.36
NS(=O)(=O)c1ccc(-c2ccc3c(NC(=O)C4CC4)n[nH]c3c2)cc1,6.67,1.47,-1.13,1.06,2.65,-0.06,2.45,3.61,8.35,3.61,1.91,3.57,0.9,4.28,4.13,2.1,-1.99,2.8,4.43,1.17
Fc1ccc(-c2ncn(C3CCNCC3)c2-c2ccnc(Oc3ccccc3)n2)cc1,-3.42,1.24,-0.07,-0.28,-0.02,-6.39,-5.72,4.3,6.72,0.89,1.46,0.53,4.38,0.68,2.08,3.13,1.77,-2.11,-2.53,0.54
Cc1cc(-c2ccco2)cc(C)c1/C=C/c1cncc(-c2nn[nH]n2)c1,0.9,-0.35,3.09,0,-0.44,-1.94,0.31,-2.08,-0.14,-0.86,0.94,-2.81,-2.99,1.44,0.51,1.15,3.87,1.77,4.38,1.51
CCn1c(-c2nonc2N)nc2c(C#CC(C)(C)O)ncc(OC[C@@H]3CCCN3)c21,0.41,0.75,2.18,-1.4,-2.12,-2.14,0.33,31.2,81.3,-1.26,-2.57,-1.62,4.32,-1.38,1.32,0.39,-1.89,1.21,3.66,0.71
COc1cc2c(cc1Nc1nc(Nc3ccsc3C(N)=O)c3cc[nH]c3n1)N(C(=O)CN(C)C)CCC2,0.88,3.36,1.85,3.45,-0.28,-2.19,-1.7,1.27,5.32,–,–,0.61,2.53,-0.99,3.92,1.1,8.54,2.58,6.92,93.8
Nc1nonc1-c1nc2cnccc2n1C1CCCCC1,0.48,-2.62,2.81,-0.95,-0.41,-0.04,3.98,6.99,46.3,-1.47,20.6,-4.78,-1.9,-2.27,13.3,1.39,3.23,-0.24,0.51,-0.53
NS(=O)(=O)c1ccc(N/C=C2\C(=O)Nc3ccc4ncsc4c32)cc1,8.24,5.09,26.8,1.74,11.1,6.45,54.4,43.8,75.3,50,90,0.89,14.5,12.1,58.9,0.83,20.2,4.26,13.2,5.19
